Results on 6 compounds are retold here after PubChem BioAssay.

The source made the active and inactive calls.

The test system of assay [1] is Human papillomavirus type 1a protein E7 (residues 44-93). Briefly: HPV1a E7 fragment binders on microarrays, primary screen, biochemical, small-molecule microarray, residues 44-93, 635 nm fluorescence (AID 1108).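 Further: E7 fragment applied at 1 µg/mL in TBST for 1 h at 4 C; score combines spot fluorescence with its signal to noise ratio.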 As to conditions: small-molecule microarray binding, fluorescence 635 nm; higher = more signal.
Assay [2] is described as follows: modulators of HCV replicon luciferase signal, primary screen, HCV replication inhibitor project, Huh7 cells, luciferase reporter (AID 1109).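 Further: huh7 hepatoma cells harbouring a luciferase neomycin HCV replicon reporter; luciferase luminescence as measure of HCV replicon replication; test concentration not given here.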 The conditions noted are these: 48 h, higher = more signal.
For assay [3], the target named is Left-right determination factor 2 (Homo sapiens) (UniProt O00292). Briefly: LEFTY2 binders on small-molecule microarrays, primary screen, biochemical, small-molecule microarray, 635 nm fluorescence scan (AID 1110). As to conditions: LEFTY2 binding, higher = more signal.
Left-right determination factor 2 (Homo sapiens), sequence (O00292 whole entry, looked up): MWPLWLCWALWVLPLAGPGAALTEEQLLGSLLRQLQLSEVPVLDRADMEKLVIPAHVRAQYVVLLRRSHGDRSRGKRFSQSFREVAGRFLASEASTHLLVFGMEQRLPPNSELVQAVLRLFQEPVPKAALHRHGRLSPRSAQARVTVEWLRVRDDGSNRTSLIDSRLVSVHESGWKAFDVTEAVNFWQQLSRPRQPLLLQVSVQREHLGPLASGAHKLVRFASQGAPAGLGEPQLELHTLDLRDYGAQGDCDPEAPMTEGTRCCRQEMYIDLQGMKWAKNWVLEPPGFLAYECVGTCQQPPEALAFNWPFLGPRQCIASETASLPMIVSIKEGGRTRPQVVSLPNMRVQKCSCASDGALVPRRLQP
Assay [4] has as its target Calmodulin-1 (Homo sapiens) (UniProt P0DP23). Briefly: CALM1 binders on microarrays, EGTA buffer, profiling panel, biochemical, small-molecule microarray, Cy5-labelled CALM1 (AID 1111).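 Further: labelled calmodulin applied in Tris saline Tween buffer holding calcium plus EGTA and DTT.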 The conditions noted are these: Cy5-CALM1 binding fluorescence, higher = more signal.
Assay [5] shares this target. Briefly: calcium-bound CALM1 binders on microarrays, profiling panel, artefact control for SMM control-protein annotation, biochemical, small-molecule microarray, Cy5-labelled CALM1, plus calcium (AID 1112).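 Further: score merges spot fluorescence with signal to noise from triplicate slides.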 The conditions noted are these: Cy5-CALM1 binding fluorescence, higher = more signal.
Assay [6] in a line: small-molecule microarray binders of probe aWnt5a, primary screen, biochemical, biotinylated probe, 635/667 nm fluorescence (AID 1113).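 Further: score merges 667 nm fluorescence intensity with signal-to-noise per printed feature.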 As to conditions: higher = more signal.
The nature of assay [7]: small-molecule microarray binders of probe aShh, primary screen, biochemical, biotinylated probe, 635/667 nm fluorescence (AID 1114).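 Further: probe is biotin-labelled aShh protein from a stem cell growth factor screen; measures binding of labelled protein to compounds printed on the slide; score merges feature fluorescence at 667 nm with signal-to-noise.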 As to conditions: higher = more signal.
The nature of assay [8]: small-molecule microarray binders of probe aNog, primary screen, biochemical, biotinylated probe, 635/667 nm fluorescence (AID 1115).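 Further: probe is biotinylated aNog protein used at 0.15 µg/mL for 1 h at 4 C; z-score combines 667 nm fluorescence of each spot with its signal to noise.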 The conditions noted are these: higher = more signal.
The target of assay [9] is Torsin-1A-interacting protein 1 (Homo sapiens) (UniProt Q5JTV8). Briefly: LAP1 binders from COS7 cell lysate, primary screen, small-molecule microarray, 635/667 nm fluorescence (AID 1116). As to conditions: COS7-hLAP1 lysate binding, 635 nm fluorescence, higher = more signal.
Torsin-1A-interacting protein 1 (Homo sapiens), sequence (Q5JTV8 whole entry, looked up): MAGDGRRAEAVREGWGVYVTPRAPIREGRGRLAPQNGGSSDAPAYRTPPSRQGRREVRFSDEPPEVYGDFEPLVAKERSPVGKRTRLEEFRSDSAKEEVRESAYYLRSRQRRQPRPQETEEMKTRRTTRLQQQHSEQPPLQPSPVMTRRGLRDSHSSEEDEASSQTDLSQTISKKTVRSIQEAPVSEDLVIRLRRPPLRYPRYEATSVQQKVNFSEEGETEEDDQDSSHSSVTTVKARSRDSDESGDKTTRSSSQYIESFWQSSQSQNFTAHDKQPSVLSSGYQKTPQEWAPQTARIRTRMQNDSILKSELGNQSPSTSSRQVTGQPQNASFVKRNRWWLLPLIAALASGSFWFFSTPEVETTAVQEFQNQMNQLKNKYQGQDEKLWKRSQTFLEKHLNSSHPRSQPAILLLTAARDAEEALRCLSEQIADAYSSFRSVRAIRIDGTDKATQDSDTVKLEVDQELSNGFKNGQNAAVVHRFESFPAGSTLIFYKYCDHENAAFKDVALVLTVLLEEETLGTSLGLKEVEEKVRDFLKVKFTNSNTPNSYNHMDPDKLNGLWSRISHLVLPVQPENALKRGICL
The target in assay [10] is Alpha-bungarotoxin (Bungarus multicinctus) (UniProt P60615). Briefly: alpha-bungarotoxin binders on microarray, profiling panel, artefact control for SMM control protein annotation, biochemical, small-molecule microarray, Alexa647 label, 635/667 nm fluorescence (AID 1117). As to conditions: alpha-BTX-A647 binding fluorescence, higher = more signal.
Alpha-bungarotoxin (Bungarus multicinctus), sequence (P60615 whole entry, looked up): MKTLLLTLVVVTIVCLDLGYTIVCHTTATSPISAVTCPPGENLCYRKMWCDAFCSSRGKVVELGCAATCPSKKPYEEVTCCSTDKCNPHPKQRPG
The target of the next assay is Albumin (Bos taurus) (UniProt P02769). Briefly: bovine serum albumin binders on microarray, profiling panel, artefact control for SMM control protein annotation, biochemical, small-molecule microarray, Alexa647 label, 635/667 nm fluorescence (AID 1118).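 Further: score merges 667 nm emission intensity and signal-to-noise per printed compound spot.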 The conditions noted are these: BSA-A647 binding, fluorescence 635 nm, higher = more signal.
Albumin (Bos taurus), sequence (P02769 whole entry, looked up): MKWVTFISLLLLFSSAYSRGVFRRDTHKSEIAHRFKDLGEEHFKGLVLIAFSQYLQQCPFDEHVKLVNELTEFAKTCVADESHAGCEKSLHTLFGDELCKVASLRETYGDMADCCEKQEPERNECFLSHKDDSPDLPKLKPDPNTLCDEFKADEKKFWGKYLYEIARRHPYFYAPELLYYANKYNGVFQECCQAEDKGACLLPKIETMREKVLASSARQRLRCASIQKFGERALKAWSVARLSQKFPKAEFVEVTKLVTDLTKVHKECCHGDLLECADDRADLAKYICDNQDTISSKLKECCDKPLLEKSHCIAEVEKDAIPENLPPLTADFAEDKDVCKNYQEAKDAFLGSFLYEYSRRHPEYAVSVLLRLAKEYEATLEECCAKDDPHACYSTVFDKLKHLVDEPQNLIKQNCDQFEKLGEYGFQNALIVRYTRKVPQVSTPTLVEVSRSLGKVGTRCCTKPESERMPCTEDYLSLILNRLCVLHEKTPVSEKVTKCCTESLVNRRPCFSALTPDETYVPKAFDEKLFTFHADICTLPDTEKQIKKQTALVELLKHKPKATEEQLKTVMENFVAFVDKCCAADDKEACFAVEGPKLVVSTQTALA
Assay [11] can be described thus: small-molecule microarray binders of probe aXIP, primary screen, biochemical, NeuroSMM set, 635/667 nm fluorescence (AID 1119).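 Further: probe is the protein aXip251-270 applied at 1 µg/mL to compound-printed slides; binding of probe to printed compounds measured as 667 nm fluorescence plus signal to noise.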 As to conditions: higher = more signal, called active from +8 up or from −8 down.
A short description of assay [12]: small-molecule binders of probe aNOTCH3, primary screen, biochemical, small-molecule microarray, 635/667 nm fluorescence (AID 1120).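 Further: probe is a biotin-tagged antibody raised against NOTCH3 rather than NOTCH3 protein; score merges spot fluorescence near 667 nm with spot signal to noise.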 As to conditions: higher = more signal.
Assay [13] can be described thus: small-molecule binders of probe aNOTCH2, primary screen, biochemical, small-molecule microarray, 635/667 nm fluorescence (AID 1121).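 Further: score merges feature fluorescence read at 667 nm with its signal to noise.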 The conditions noted are these: higher = more signal.
Assay [14] has as its target Carbonic anhydrase 2 (Homo sapiens) (UniProt P00918). Briefly: CAII small-molecule binders, profiling panel, biochemical, small-molecule microarray, Alexa647-labelled CAII (AID 1122). As to conditions: CAII-A647 binding fluorescence, higher = more signal.
A short description of assay [15]: COS7 lysate on small-molecule microarray, probe aHis, 635 nm (AID 1123).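 Further: z-score combines 667nm fluorescence intensity with signal-to-noise per printed compound spot.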 The conditions noted are these: COS7 cell lysate, fluorescence, higher = more signal.
Assay [16] is described as follows: compound binding in COS7 lysate, probe aLAP1, primary screen, cell lysate, small-molecule microarray (AID 1124).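 Further: lysate comes from COS7 cells expressing LAP1 and is applied at 0.3 µg/mL; score merges spot fluorescence near 667 nm with signal-to-noise over triplicate slides.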 The conditions noted are these: probe aLAP1, fluorescence, higher = more signal.
The subject of a further assay is Sam68 (KHDRBS1). Briefly: Sam68 small-molecule binders, primary screen, biochemical, small-molecule microarray, 635 nm fluorescence (AID 1125).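 Further: score merges 667 nm channel intensity with signal to noise over triplicate slides.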 As to conditions: small-molecule microarray binding, higher = more signal.
Assay [17] concerns Chordin-like protein 2 (CHRDL2). Briefly: CHRDL2 small-molecule binders, primary screen, biochemical, small-molecule microarray, 635 nm fluorescence (AID 1126).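 Further: printed compound slides probed with Chrdl2 protein at 4 µg/mL for 1 h at 4 C; score merges 667 nm emission intensity with signal to noise over three replicate slides.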 The conditions noted are these: small-molecule microarray binding, fluorescence 635 nm; higher = more signal.
The target of assay [18] is Concanavalin-A (Canavalia ensiformis) (UniProt P02866). Briefly: ConA small-molecule binders, primary screen, artefact control for SMM control protein annotation, biochemical, small-molecule microarray, Alexa647 label, 635 nm (AID 1127).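 Further: z combines 667 nm emission intensity with signal-to-noise across three replicate slides.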 As to conditions: ConA-A647 binding fluorescence, higher = more signal.
Concanavalin-A (Canavalia ensiformis), sequence (P02866 whole entry, looked up): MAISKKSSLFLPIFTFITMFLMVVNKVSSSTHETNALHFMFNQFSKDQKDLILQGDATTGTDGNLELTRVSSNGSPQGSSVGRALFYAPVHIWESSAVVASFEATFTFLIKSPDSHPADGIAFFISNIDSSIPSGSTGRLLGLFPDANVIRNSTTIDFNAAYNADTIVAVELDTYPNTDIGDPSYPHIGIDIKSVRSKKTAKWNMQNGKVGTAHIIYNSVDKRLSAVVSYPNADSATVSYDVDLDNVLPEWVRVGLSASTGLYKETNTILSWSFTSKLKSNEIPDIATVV

Take `COCCCNC(=O)[C@]1(CCS(=O)(=O)c2ccccc2)N=C(c2ccc(OCCCO)cc2)O[C@@H]1c1ccccc1`: the composite z-score was 1.11 in assay [1]; 0.494 in assay [3]; 1.62 in assay [4]; 0.214 in assay [5]; 0.0179 in [6]; -0.161 in assay [7]. In addition, the composite z-score in [8] was -0.315; in assay [9], 1.8; in assay [10], 1.5; with Albumin (Bos taurus), 0.88; in assay [12] it was 0.558; in assay [13] it was 0.284. Besides, the composite z-score in assay [14] stood at 0.751; in assay [15], 2.99; in assay [16], 1.75; in the assay with Sam68 (KHDRBS1) it was 1.3; in [17], 0.0923; in [18], 1.1. The z-score in assay [2] was -0.995. For the same compound, the composite Z-score in assay [11] is -0.263 (inactive).

Consider `NC(=O)[C@H]1[C@@H]2C(=O)O[C@@H](c3ccccc3)[C@@H](c3ccccc3)N2[C@@H](c2ccc(O)cc2)[C@]12C(=O)Nc1ccc(C#CC3(O)CCCCCC3)cc12`, for which the composite z-score in [1] is 1.45; in [3] it was 0.6; in assay [4] it was 0.861; in assay [5], -0.227; in assay [6], -0.12; in [7] it was 0.534. Moreover, the composite z-score in assay [8] is -0.327; in [9], 1.49; in assay [10] it was 1.49; with Albumin (Bos taurus), 0.0474; in [12], 0.205; in assay [13] it was -0.0859. The composite z-score came out at 0.51 in assay [14]; 2.63 in assay [15]; 0.807 in assay [16]; 1.29 in the assay on Sam68 (KHDRBS1); 0.412 in [17]; 1.12 in assay [18]. This compound gave a z-score in assay [2] of -2.61. Besides, the composite Z-score in [11] was 0.467 (inactive).

For `COCCCNC(=O)[C@@]1(Cc2ccccc2CN=[N+]=[N-])N=C(c2ccc(OCCCO)cc2)O[C@H]1c1ccccc1N=[N+]=[N-]`, the composite z-score is -0.0639 in assay [1]; 0.0652 in assay [3]; 1.56 in assay [4]; 1 in assay [5]; 0.0388 in assay [6]; 0.291 in assay [7]. Further, the composite z-score is -0.675 in assay [8]; 0.785 in [9]; 1.48 in assay [10]; 0.778 in the assay with Albumin (Bos taurus); 0.303 in assay [12]; 0.168 in assay [13]. Besides, the composite z-score in [14] is 0.421; in [15], 2.43; in assay [16], 0.656; in the assay on Sam68 (KHDRBS1) it was 1.02; in assay [17], -0.379; in assay [18] it was 1.04. In assay [2], the z-score was -2.3. Moreover, the composite Z-score in assay [11] was 0.397 (inactive).

As to `O=C1NC(=O)C2C1C=CC(C(O)CCc1ccccc1)N2Nc1ccccn1` (stereo not given), the composite z-score in assay [1] was -0.574; in assay [3] it was -0.0953; in assay [4], 0.901; in assay [5], 0.569; in assay [6] it was -0.0445; in [7], -0.262. In addition, the composite z-score in [8] is -0.279; in assay [9] it was 2.33; in assay [10], 0.67; in the assay with Albumin (Bos taurus), 0.558; in [12], -0.145; in assay [13], -0.0116. The composite z-score in [14] was determined as 0.894; in [15] it was 1.02; in [16], 1.59; with Sam68 (KHDRBS1), 0.438; in assay [17], 0.0374; in assay [18] it was 0.891. This compound also came in with a z-score in assay [2] of 0.204. In [11], the composite Z-score is 1.62 (inactive).

For `CN(C)C(=O)[C@]1(Cc2ccccc2N=[N+]=[N-])N=C(c2ccc(OCCCO)cc2)O[C@@H]1c1ccccc1CN=[N+]=[N-]`, the composite z-score in assay [1] amounted to 1.42; in [3], 0.234; in assay [4], 0.668; in [5], 0.271; in assay [6], 0.0559; in assay [7], 0.13. The composite z-score in assay [8] was -0.488; in assay [9], 0.939; in assay [10], 0.564; with Albumin (Bos taurus), 0.828; in assay [12] it was 0.473; in [13] it was -0.0349. For the same compound, the composite z-score in assay [14] is 0.684; in [15], 2.53; in assay [16], 0.635; in the assay with Sam68 (KHDRBS1), 1.3; in assay [17], -0.21; in assay [18], 0.875. Besides, in assay [2], the z-score was -2.55. The composite Z-score in assay [11] was -0.136 (inactive).

In the case of `COCCOC(=O)N1C(=O)[C@@]2(c3cc(C#CCC(C(=O)OC)C(=O)OC)ccc31)[C@H](C(=O)N1CCCCCCC1)[C@H]1C(=O)O[C@H](c3ccccc3)[C@H](c3ccccc3)N1[C@@H]2c1ccc(O)cc1`, the composite z-score in [1] was 1.37; in assay [3], 0.485; in assay [4], 1.1; in [5], 0.624; in [6], 0.244; in assay [7], -0.0422. Also, the composite z-score in [8] is 2.33; in assay [9], 0.166; in assay [10] it was 1.3; in the assay with Albumin (Bos taurus) it was -0.0345; in assay [12] it was 0.996; in assay [13], 0.222. Also, the composite z-score in [14] worked out at 0.387; in assay [15] it was 2.34; in assay [16] it was 2.4; with Sam68 (KHDRBS1) it was 1.31; in assay [17], 1.29; in assay [18], 0.783. The z-score in assay [2] was -0.586. Further, the composite Z-score in assay [11] is 0.604 (inactive).
